# In ChEMBL document CHEMBL4513139, “CO-ADD screening of University of Strathclyde (UK) compounds”:
# Potency and affinity values are given separately.
# Experiments:
# Klebsiella pneumoniae = conditions: Concentration 32 ug.mL-1; ASSAY_TEST Inhibition of Bacterial Growth; detection method Absorption (OD600); MEDIA CAMHB; plate type 384well; NBS; CORNING #3640; time 18 hr
# Candida albicans = conditions: 32 ug/mL
# Cryptococcus neoformans = conditions: Concentration 32 ug.mL-1; ASSAY_TEST Inhibition of Fungal Growth; detection method Resazurin; Absorption (OD600-OD570); plate type 384well; NBS; CORNING #3640
smiles,measurement,setting,value
CCOP(=O)(OCC)C(Cc1cn(Cc2cnc(C)nc2N)nn1)C(=O)O.O=C(O)C(F)(F)F (stereo not drawn),Inhibition,Klebsiella pneumoniae,-0.1%
same,Inhibition,Candida albicans,2.73%
same,Inhibition,Cryptococcus neoformans,-36.59%
